# According to the supplement of paper PMC4466140:
# Biological target: CaNbp2
# Test: SPOT peptide array binding signal intensity (averaged, normalized) (arbitrary units (background-subtracted, floor 0; scale differs between SH3 domains)); higher = stronger binding of the SH3 domain to the peptide
# Procedure, shortened: (§1)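 Spot intensities were captured after detection with anti-GST antibody, an HRP-linked anti-mouse secondary and luminol, and quantified with Genespotter. The probes were GST-fused SH3 domains from four yeast species, produced in E. coli BL21(DE3), purified on glutathione Sepharose and incubated at 10 μg/ml overnight at 4°C on cellulose-bound synthetic 15-mer peptides with cysteines replaced by serines. Binding signal is the normalized, background-subtracted spot intensity averaged over replicates, and its arbitrary units differ between domains.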
row,Binder,SPOT peptide array binding signal intensity
1,DAPASKPSVPPRNYF,≤ 0

# Biological target: CaRvs167
# Test: as above
# Procedure, shortened: as §1
row,Binder,SPOT peptide array binding signal intensity
1,DAPASKPSVPPRNYF,199

# Biological target: CaRvs167-3
# Test: as above
# Procedure, shortened: as §1
row,Binder,SPOT peptide array binding signal intensity
1,DAPASKPSVPPRNYF,≤ 0

# Biological target: CaSho1
# Test: as above
# Procedure, shortened: as §1
row,Binder,SPOT peptide array binding signal intensity
1,DAPASKPSVPPRNYF,≤ 0

# Biological target: CaSla1-D1-D2
# Test: as above
# Procedure, shortened: as §1
row,Binder,SPOT peptide array binding signal intensity
1,DAPASKPSVPPRNYF,38

# Biological target: CaSla1-D3
# Test: as above
# Procedure, shortened: as §1
row,Binder,SPOT peptide array binding signal intensity
1,DAPASKPSVPPRNYF,≤ 0

# Biological target: ScAbp1
# Test: as above
# Procedure, shortened: as §1
row,Binder,SPOT peptide array binding signal intensity
1,DAPASKPSVPPRNYF,≤ 0

# Biological target: ScBbc1
# Test: as above
# Procedure, shortened: as §1
row,Binder,SPOT peptide array binding signal intensity
1,DAPASKPSVPPRNYF,5.5

# Biological target: ScBem1-D1
# Test: as above
# Procedure, shortened: as §1
row,Binder,SPOT peptide array binding signal intensity
1,DAPASKPSVPPRNYF,2

# Biological target: ScBzz1-D1
# Test: as above
# Procedure, shortened: as §1
row,Binder,SPOT peptide array binding signal intensity
1,DAPASKPSVPPRNYF,20

# Biological target: ScBzz1-D2
# Test: as above
# Procedure, shortened: as §1
row,Binder,SPOT peptide array binding signal intensity
1,DAPASKPSVPPRNYF,10

# Biological target: ScCyk3
# Test: as above
# Procedure, shortened: as §1
row,Binder,SPOT peptide array binding signal intensity
1,DAPASKPSVPPRNYF,≤ 0

# Biological target: ScFus1
# Test: as above
# Procedure, shortened: as §1
row,Binder,SPOT peptide array binding signal intensity
1,DAPASKPSVPPRNYF,≤ 0

# Biological target: ScHof1
# Test: as above
# Procedure, shortened: as §1
row,Binder,SPOT peptide array binding signal intensity
1,DAPASKPSVPPRNYF,≤ 0

# Biological target: ScHse1
# Test: as above
# Procedure, shortened: as §1
row,Binder,SPOT peptide array binding signal intensity
1,DAPASKPSVPPRNYF,≤ 0

# Biological target: ScLsb1
# Test: as above
# Procedure, shortened: as §1
row,Binder,SPOT peptide array binding signal intensity
1,DAPASKPSVPPRNYF,681

# Biological target: ScLsb2
# Test: as above
# Procedure, shortened: as §1
row,Binder,SPOT peptide array binding signal intensity
1,DAPASKPSVPPRNYF,2160

# Biological target: ScLsb3
# Test: as above
# Procedure, shortened: as §1
row,Binder,SPOT peptide array binding signal intensity
1,DAPASKPSVPPRNYF,1550

# Biological target: ScLsb4
# Test: as above
# Procedure, shortened: as §1
row,Binder,SPOT peptide array binding signal intensity
1,DAPASKPSVPPRNYF,293

# Biological target: ScMyo3
# Test: as above
# Procedure, shortened: as §1
row,Binder,SPOT peptide array binding signal intensity
1,DAPASKPSVPPRNYF,≤ 0

# Biological target: ScMyo5
# Test: as above
# Procedure, shortened: as §1
row,Binder,SPOT peptide array binding signal intensity
1,DAPASKPSVPPRNYF,≤ 0

# Biological target: ScNbp2
# Test: as above
# Procedure, shortened: as §1
row,Binder,SPOT peptide array binding signal intensity
1,DAPASKPSVPPRNYF,526

# Biological target: ScPex13
# Test: as above
# Procedure, shortened: as §1
row,Binder,SPOT peptide array binding signal intensity
1,DAPASKPSVPPRNYF,1310

# Biological target: ScRvs167
# Test: as above
# Procedure, shortened: as §1
row,Binder,SPOT peptide array binding signal intensity
1,DAPASKPSVPPRNYF,1530

# Biological target: ScSho1
# Test: as above
# Procedure, shortened: as §1
row,Binder,SPOT peptide array binding signal intensity
1,DAPASKPSVPPRNYF,≤ 0

# Biological target: ScSla1-D1-D2
# Test: as above
# Procedure, shortened: as §1
row,Binder,SPOT peptide array binding signal intensity
1,DAPASKPSVPPRNYF,329

# Biological target: ScSla1-D3
# Test: as above
# Procedure, shortened: as §1
row,Binder,SPOT peptide array binding signal intensity
1,DAPASKPSVPPRNYF,145

# Biological target: SpAbp1-D1
# Test: as above
# Procedure, shortened: as §1
row,Binder,SPOT peptide array binding signal intensity
1,DAPASKPSVPPRNYF,3

# Biological target: SpBbc1
# Test: as above
# Procedure, shortened: as §1
row,Binder,SPOT peptide array binding signal intensity
1,DAPASKPSVPPRNYF,182

# Biological target: SpBzz1-D1
# Test: as above
# Procedure, shortened: as §1
row,Binder,SPOT peptide array binding signal intensity
1,DAPASKPSVPPRNYF,95

# Biological target: SpBzz1-D2
# Test: as above
# Procedure, shortened: as §1
row,Binder,SPOT peptide array binding signal intensity
1,DAPASKPSVPPRNYF,0.5

# Biological target: SpCyk3
# Test: as above
# Procedure, shortened: as §1
row,Binder,SPOT peptide array binding signal intensity
1,DAPASKPSVPPRNYF,≤ 0

# Biological target: SpHof1
# Test: as above
# Procedure, shortened: as §1
row,Binder,SPOT peptide array binding signal intensity
1,DAPASKPSVPPRNYF,1

# Biological target: SpHof1-2
# Test: as above
# Procedure, shortened: as §1
row,Binder,SPOT peptide array binding signal intensity
1,DAPASKPSVPPRNYF,2

# Biological target: SpHof1-3
# Test: as above
# Procedure, shortened: as §1
row,Binder,SPOT peptide array binding signal intensity
1,DAPASKPSVPPRNYF,11

# Biological target: SpHse1
# Test: as above
# Procedure, shortened: as §1
row,Binder,SPOT peptide array binding signal intensity
1,DAPASKPSVPPRNYF,≤ 0

# Biological target: SpLsb1
# Test: as above
# Procedure, shortened: as §1
row,Binder,SPOT peptide array binding signal intensity
1,DAPASKPSVPPRNYF,756

# Biological target: SpLsb4
# Test: as above
# Procedure, shortened: as §1
row,Binder,SPOT peptide array binding signal intensity
1,DAPASKPSVPPRNYF,3340

# Biological target: SpMyo1
# Test: as above
# Procedure, shortened: as §1
row,Binder,SPOT peptide array binding signal intensity
1,DAPASKPSVPPRNYF,2

# Biological target: SpNbp2
# Test: as above
# Procedure, shortened: as §1
row,Binder,SPOT peptide array binding signal intensity
1,DAPASKPSVPPRNYF,3

# Biological target: SpPex13
# Test: as above
# Procedure, shortened: as §1
row,Binder,SPOT peptide array binding signal intensity
1,DAPASKPSVPPRNYF,≤ 0

# Biological target: SpRvs167
# Test: as above
# Procedure, shortened: as §1
row,Binder,SPOT peptide array binding signal intensity
1,DAPASKPSVPPRNYF,802

# Biological target: SpSla1-D1-D2
# Test: as above
# Procedure, shortened: as §1
row,Binder,SPOT peptide array binding signal intensity
1,DAPASKPSVPPRNYF,≤ 0

# Biological target: SpSla1-D3
# Test: as above
# Procedure, shortened: as §1
row,Binder,SPOT peptide array binding signal intensity
1,DAPASKPSVPPRNYF,≤ 0
